About 14,000 (4.5%) of roughly 310,000 compounds showed an effect of 50% or more. The effect is printed as a negative number. The sample as a whole holds a higher share of strong results than the screen did.
Target: human ether-à-go-go-related gene (hERG) potassium channel (human, UniProt Q12809)
Test: primary screen, population patch clamp on CHO cells stably expressing hERG; higher = less effect of the substance
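Also: peak tail current of the secondary pulse compared with the same well before compound.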

Chain of human ether-à-go-go-related gene (hERG) potassium channel (Q12809 whole entry, looked up): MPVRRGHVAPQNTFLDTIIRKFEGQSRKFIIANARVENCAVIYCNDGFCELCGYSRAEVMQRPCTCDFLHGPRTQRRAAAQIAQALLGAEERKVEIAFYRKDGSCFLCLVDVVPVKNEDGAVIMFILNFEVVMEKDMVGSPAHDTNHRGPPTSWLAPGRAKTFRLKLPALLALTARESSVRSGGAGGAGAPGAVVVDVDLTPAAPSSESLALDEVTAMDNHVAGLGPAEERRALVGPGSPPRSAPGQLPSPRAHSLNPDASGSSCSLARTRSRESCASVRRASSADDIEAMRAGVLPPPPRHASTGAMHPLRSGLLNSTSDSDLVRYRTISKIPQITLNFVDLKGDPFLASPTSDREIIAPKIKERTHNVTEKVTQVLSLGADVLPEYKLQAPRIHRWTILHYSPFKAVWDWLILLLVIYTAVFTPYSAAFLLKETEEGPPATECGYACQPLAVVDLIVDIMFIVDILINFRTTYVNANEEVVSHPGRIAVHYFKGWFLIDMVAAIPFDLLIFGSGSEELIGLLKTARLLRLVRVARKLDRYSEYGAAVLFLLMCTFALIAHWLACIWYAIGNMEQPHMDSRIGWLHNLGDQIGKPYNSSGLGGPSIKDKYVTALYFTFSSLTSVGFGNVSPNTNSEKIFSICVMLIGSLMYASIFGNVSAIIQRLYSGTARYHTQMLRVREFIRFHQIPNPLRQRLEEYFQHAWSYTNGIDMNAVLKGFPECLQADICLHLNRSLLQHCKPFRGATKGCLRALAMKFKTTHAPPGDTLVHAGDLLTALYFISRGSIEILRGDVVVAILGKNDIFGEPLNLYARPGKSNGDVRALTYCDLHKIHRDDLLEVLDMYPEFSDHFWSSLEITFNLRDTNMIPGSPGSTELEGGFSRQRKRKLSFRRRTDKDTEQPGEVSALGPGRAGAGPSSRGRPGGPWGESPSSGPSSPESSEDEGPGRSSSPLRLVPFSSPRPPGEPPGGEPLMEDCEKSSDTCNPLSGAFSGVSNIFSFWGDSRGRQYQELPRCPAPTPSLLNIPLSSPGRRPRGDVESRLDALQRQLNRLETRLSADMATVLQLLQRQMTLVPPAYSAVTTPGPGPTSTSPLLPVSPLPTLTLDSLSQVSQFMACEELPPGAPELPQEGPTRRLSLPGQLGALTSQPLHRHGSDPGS

SMILES	hERG current change (%, negative = inhibition) at 10uM [%]
O=C(CCN1N=C(c2ccccc2)CCC1=O)NCCCN1CCOCC1	21.2
CC1=C(C(=O)OCC2CCCO2)C(c2ccccc2Cl)NC(=O)N1 (centres unmarked)	14.1
COc1cc(/C=C/c2noc(-c3ccccc3O)n2)cc(OC)c1OC	9.26
COc1ccccc1C(=O)NCCC(=O)N(C)CC(=O)Nc1ccc(Cl)cc1	-31.9
CC(C)CCn1c(N2CCC(C(N)=O)CC2)nc2c1c(=O)[nH]c(=O)n2C	11.1
CCOc1ccccc1NC(=O)CCCCCN1C(=O)[C@@H]2Cc3ccccc3CN2C1=O	-42.6
O=C(c1ccc2c(=O)n3c(nc2c1)CCCCC3)N1CCN(c2ccc(F)cc2)CC1	-42.1
Cc1c(C(=O)N2CCCCC2)c(S(=O)(=O)Nc2ccc(F)cc2F)c(C)n1C	21.9
NS(=O)(=O)c1ccc(Oc2ccc(S(N)(=O)=O)cc2)cc1	0.75
O=C1CC(N2CCN(C/C=C/c3ccccc3)CC2)C(=O)N1Cc1ccc(N2CCCC2=O)cc1 (centres unmarked)	-46.7
CCN1CCN(c2ccc(S(=O)(=O)N3CCCCC3)cc2NC(=O)Cc2c(Cl)cccc2Cl)CC1	-38.6
C#Cc1ccc(CN2CCN(CCCc3ccccc3)C(CCO)C2)cc1 (centres unmarked)	-69.8
COCCNC(=O)CN1CCC(n2c(C)nc3cc(C(F)(F)F)ccc32)CC1	-25.6
Cc1nc2ccccc2c(=O)n1-c1ccc(Cl)cc1Cl	-0.324
COc1ccccc1Nc1nc(C)cc(=O)[nH]1	-7.91
CCCCCN=Cc1c(C)[nH]n(-c2nc3ccccc3s2)c1=O	-65.5
Br.CC1(C(=O)CSc2ncn[nH]2)CCC(=O)O1 (centres unmarked)	2.21
CN(C)S(=O)(=O)c1cc(NC(=O)Cn2ccsc2=N)ccc1Cl.Cl	-56.3
CCN1CCN(C(=S)Nc2ccc3nc(N4CCN(CC)CC4)cc(C)c3c2)CC1	-13.9
COc1ccccc1C(=O)OCn1nnc2ccccc2c1=O	-1.17

SMILES	hERG current change (%, negative = inhibition) at 10uM [%]
CCN(CC(=O)NCc1ccc(Cl)cc1)C(=O)CN1C(=O)NC(CC)(c2ccccc2)C1=O (centres unmarked)	-6.03
Cc1ccc(N2CC(C(=O)Nc3nccs3)CC2=O)cc1 (centres unmarked)	-5.15
COc1ccc(C(=O)CC(=O)C(=O)Nc2ccc(Cl)cc2)cc1	7.74
CCN(c1ccccc1)S(=O)(=O)c1ccc(Cl)c(NC(=O)CN2CCN(C)CC2)c1	-59.2
O=C(CSc1nc2c(sc3ccccc32)c(=O)n1CCCN1CCCC1)NCc1ccco1	-73
COc1cc2ccccc2cc1C(=O)N1CCCCC1	-0.827
COc1ccc(NC(=O)c2cc(OC)c(OC)c(OC)c2)cc1S(=O)(=O)N1CCCCC1	15.5
COc1cc2c(C(=O)NCCCN3CCN(c4cccc(Cl)c4)CC3)cn(C)c(=O)c2cc1OC	-46
CCOc1ccc(C(=O)C[n+]2cccc3cc(C)ccc32)cc1.[Br-]	-47.9
Cc1cc(C(=O)NCCCN2CCN(C3CCCCC3)CC2)n(-c2ccccc2)n1	2.76
CC(=O)c1ccc(N2CCN(C(=O)c3cc(-c4ccc5c(c4)OCO5)nc4ccccc34)CC2)cc1	2.88
Cc1ccc(N2CCN(C(=O)C3CCCN(c4ncnc5c4nc4n5CCCCC4)C3)CC2)c(C)c1 (centres unmarked)	-7.35
COc1ccc(NC(=O)CSc2nnc(-c3ccco3)c(-c3ccco3)n2)cc1OC	-29.4
CCOc1ccccc1N1CCN(C(=O)CNC(=O)c2ccc(OC)c(OC)c2)CC1	11.9
CN(C)CCNC(=O)Cn1ccc2cc(S(=O)(=O)N3CCCCCC3)ccc21	-25.4
O=C(c1ccc(COc2ccc(Br)cc2)o1)N1N=C(C(F)F)CC1(O)C(F)F (centres unmarked)	2.57
CCOc1cc(/C=N/NC(=O)CN2CCCCC2)ccc1O	-5.51
COc1ccc(CCNC(=O)C/C(C)=N/NC(=O)C23CC4CC(CC(C4)C2)C3)cc1OC	11.7
COc1ccc(S(=O)(=O)NCCc2cc3ccc(C)c(C)c3[nH]c2=O)cc1	17.2
COc1ccccc1N(C)S(=O)(=O)c1ccc(C(=O)OCC(=O)NCc2cccs2)cc1	5.35

SMILES	hERG current change (%, negative = inhibition) at 10uM [%]
CSc1nnc(Cn2c(=O)sc3ccccc32)n1-c1cccc(Cl)c1	-37.9
COc1ccc(C(=O)NCCCCc2ccccc2)cc1	-4.68
CC1CC(C)CN(S(=O)(=O)c2ccc3c(c2)CC(C)N3C(=O)C2CCC2)C1 (centres unmarked)	4.7
Cc1ccc(-n2ncc3c2CCCC3NC(=O)c2ocnc2C)cc1C (centres unmarked)	1.26
COc1ccc(S(=O)(=O)NCC2CCCN(Cc3ccc(O)cc3)C2)cc1 (centres unmarked)	-59.2
COC(=O)c1sccc1-n1cc(C#N)c(=O)n(C)c1=O	17.9
CCOc1ccc(Nc2nc3c(C)cccc3cc2C#N)cc1	4.76
COC(=O)c1ccc(N2CCN(C)CC2)c(NC(=O)c2cccs2)c1	-8.75
CC(CC(=O)N1CCN(c2ccccc2)CC1)S(=O)(=O)c1ccc2c(c1)NC(=O)CS2 (centres unmarked)	-34.6
CCN1CCN(c2ccc([N+](=O)[O-])cc2C#N)CC1	-68.2
O=C(Nc1ccc(Cl)c(-c2nc3ccccc3[nH]2)c1)c1ccc2c(c1)OCO2	-15
O=[N+]([O-])c1ccc(NNS(=O)(=O)c2cc(Cl)ccc2Cl)nc1	-68.8
COc1cc(N)c(Cl)cc1C(=O)NC1CN2CCC1CC2.Cl.O (centres unmarked)	-11.1
CSc1sc(C(=O)N2CCc3ccccc32)cc1S(=O)(=O)C(C)C	14.2
CCN(CCCNC(=O)COc1cc(=O)n(CC)c2ccccc12)c1ccccc1	-52.5
CCCCN(C)CCNC(=O)c1cc2c(-c3ccccc3F)nn(C)c2s1	-48
O=C(CSCc1ccc([N+](=O)[O-])cc1)NCCSCc1ccccc1	-70.1
COc1ccc(C(=O)/C=C/c2ccc(OC)c(O)c2)c(F)c1	-13.5
Cc1ccc(-n2cc(CNCCN3CCOC3=O)c(-c3cccc(C)c3)n2)cc1	-69.1

From PMC4336329 (PLoS ONE, 2015)
